Laboratory results as given in ChEMBL document CHEMBL4513216, “Probing the Open Global Health Chemical Diversity Library for Multistage-Active Starting Points for Next-Generation Antimalarials” (ACS Infect Dis, 2020).
Hit rate of the full screen: of about 69,000 compounds, about 8,600 (12%) showed an effect of 50% or more. The entries come from a sample that favours strong results as a whole.

Each molecule was assayed on Plasmodium berghei (assay: Screen against P. berghei liver stage (PbLuc), transformed with Luciferase, at 10uM). Conditions: tested at 10 uM.
Format: functional, HepG2

In order of rising INHIBITION:
1. CC(C)c1nnc2n1CCN(Cc1cccc3c1OCCO3)C2  -67.8%
2. CC(C)c1nnc2n1CCN(Cc1nc3c(F)cccc3[nH]1)C2  -65%
3. Cc1cc2ccccc2n1CCC(=O)N1CCCC(O)(CN(C)C)CC1 (stereo not given)  -60.9%
4. Cc1nnc2n1CCN(Cc1nc3c(F)cccc3[nH]1)C2  -43.5%
5. CC(c1ccc(S(N)(=O)=O)cc1)N(C)C(=O)c1ccccc1I (stereo not given)  -43.5%
6. Fc1cccc2[nH]c(CN3CCn4c(nnc4C4CC4)C3)nc12  -33.5%
7. Cc1cc(F)cc(NC(=O)N(C)CC(C)(CO)CO)c1  -31.38%
8. Cc1[nH]c2ccc(C(=O)N3C[C@@H](O)[C@H](N4CCOCC4)C3)cc2c1C  -29.8%
9. N#Cc1ccccc1N1CCCN(C(=O)CCc2cccs2)CC1  -29.1%
10. Cc1cc(C(=O)N(C)Cc2ccoc2)c(NC(=O)C(C)(C)C)s1  -28.9%
11. CC(C)C(=O)NCc1ccc(N2CCCC2)nc1  -24.2%
12. CN(C)CC1(O)CCCN(C(=O)Cn2nc3ccccc3n2)CC1 (stereo not given)  -21.8%
13. CCS(=O)(=O)N1C[C@@H](O)[C@H](Oc2cccc(F)c2)C1  -18.8%
14. CCNC(=O)[C@@H]1C[C@@H](NC(=O)c2ccsc2)CN1CCCSC  -16.9%
15. Cc1cc(C)nc(N2CCC(c3c(C(N)=O)sc4ccccc34)C2)n1 (stereo not given)  -14.2%
16. O=C(NCc1ccccc1CN1CCC(O)CC1)Nc1ccncc1  -8.19%
17. NC(=O)c1cc(NC(=O)N2CCCCCC2)ccc1F  -7.9%
18. Cc1nc2ccc(C(=O)N3CCC(COc4ccccn4)CC3)cc2[nH]1  -6.73%
19. CCOc1ncccc1NC(=O)N1CCC(n2cncn2)CC1  -2.98%
20. CCN1C[C@H]2CCN(C(=O)NC)CC[C@H]2S1(=O)=O  -0.813%
21. Cc1cnn(CC2CCCN2C(=O)CCc2c(C)noc2Cl)c1 (stereo not given)  0%
22. COc1cc(Cl)ccc1CNC(=O)N1CCC(n2cncn2)CC1  0.411%
23. CNC(=O)c1sc2ccccc2c1C1CCN(c2nc(C)cc(C)n2)C1 (stereo not given)  0.696%
24. Cc1ncc2c(n1)CN(Cc1nc3c(F)cccc3[nH]1)CC2  0.902%
25. CN(C)c1ncc(-c2ccc(NC(=O)[C@@H]3CCCCN3)cc2)cn1  1.11%
26. CC(C)Cc1noc(CN2CCOCC2)n1  1.48%
27. COc1cccc2c(=O)n(Cc3nc(C)cc(O)n3)cnc12  1.56%
28. Cc1ccccc1CNC(=O)N1CCC(n2cncn2)CC1  4.52%
29. COC(=O)c1cc(CN2CCC(c3noc(C)n3)CC2)c(C)s1  7.24%
30. N[C@@H]1CC[C@@H](Nc2nccc(CCC(F)(F)F)n2)C1  7.4%
31. COc1ncccc1NC(=O)N1CCC(CNC(C)=O)CC1  7.9%
32. COc1ccccc1CC(=O)NC1CCCc2cn[nH]c21 (stereo not given)  8.31%
33. O=C(Cc1cccnc1)N1CCC2(CC1)CCN(C1CCOCC1)CC2  8.44%
34. O=C(NCc1csc(-c2cnccn2)n1)c1cnn2c1CCCC2  8.7%
35. Cn1cnc2cc(CCC(=O)Nc3n[nH]c(C4CCCO4)n3)ccc21 (stereo not given)  8.99%
36. CC(Cn1cncn1)Nc1ccc(-c2nccn2C)nn1 (stereo not given)  9.91%
37. COc1ccccc1C(C)NC(=O)N1CCC(n2cncn2)CC1 (stereo not given)  11.2%
38. CCOc1ncccc1CNC(=O)N1CCC(n2cncn2)CC1  11.4%
39. CC(C)NC(=O)N1CCC2(CC1)CN(C(=O)NC(C)C)CCO2  11.8%
40. COc1ncccc1NC(=O)NCC1CC1  12.2%
41. Cc1nc(CN2CCCCC2CCc2ccc(O)cc2)co1 (stereo not given)  12.6%
42. CCS(=O)(=O)N1CCN(C(C)c2ncc(-c3ccccc3)o2)CC1 (stereo not given)  12.9%
43. Cc1cccc(CNC(=O)CNc2cc(CO)ccc2Cl)c1  14.2%
44. CC1COCCN1Cc1nc(C(C)(C)C)no1 (stereo not given)  15.2%
45. CN1CCCC1(CCCc1cccnc1)C(=O)NCc1nccn1C (stereo not given)  15.5%
46. COc1ccc(Oc2ncccc2NC(=O)N2CC[C@H](O)C2)cc1  16.3%
47. c1coc(-c2nc(CN3CCCC(Cn4cncn4)C3)cs2)c1 (stereo not given)  16.8%
48. COc1ccccc1CCNC(=O)N1CCC(n2cncn2)CC1  16.9%
49. CC(C)c1noc(CN2CCOCC2C)n1 (stereo not given)  17.5%
50. Cc1nc(CN(C)C(=O)c2cc(C)sc2NC(=O)C(C)(C)C)no1  18%
51. CCc1nnc2n1CCN(Cc1ccc3c(c1)OCCO3)C2  18.9%
52. Cc1nc(CN2C(=O)CCC23CCN(Cc2ccccn2)CC3)cs1  19.4%
53. Cc1noc(CN(C)Cc2cnc(N3CCOCC3)nc2)n1  20.1%
54. CC1CCCCN1Cc1nc(Cc2ccccc2)no1 (stereo not given)  20.2%
55. Cc1cc(C)nc(C2CCCN2C(=O)c2coc(C)n2)n1 (stereo not given)  20.2%
56. O=C(NCc1ccccc1)C1CN(c2ccccn2)CCO1 (stereo not given)  22%
57. CCN(CC)C(=O)C1CCN(C(=O)Nc2cccnc2OC)CC1  22.6%
58. CCOc1ncccc1NC(=O)N1CCCC(CNC(N)=O)C1 (stereo not given)  22.8%
59. CC1COCCN1Cc1nc(-c2cccs2)no1 (stereo not given)  22.9%
60. Cc1cccc(CN2C[C@@H]3CN(C(=O)c4ccco4)C[C@@H]3C2=O)n1  23.5%
61. CC1CCCN(C(=O)Nc2ccc(F)c(C(N)=O)c2)C1 (stereo not given)  23.6%
62. CCCc1cc(NCc2cc(C)on2)n2nccc2n1  23.8%
63. Cc1cc(C)n(-c2ccc(C(=O)NCC(CO)Cc3cccs3)cc2)n1 (stereo not given)  23.9%
64. CCc1cc(NCc2cc(CC(C)C)on2)n2nccc2n1  26.8%
65. CN(C)C(=O)C1CCc2nnc(CNC(=O)c3ccc(Cl)cc3Cl)n21 (stereo not given)  27.5%
66. CCc1csc(C2CCCN(C(=O)c3cc(C4CC4)[nH]n3)C2)n1 (stereo not given)  27.8%
67. O=C(c1cc2c(s1)CCC2)N1CCC(c2cnccn2)CC1  28.5%
68. O=C([C@@H]1CCO[C@@H]2CCN(Cc3ccc(F)cc3)C[C@H]21)N1CCCCO1  30.3%
69. O=C(COC1CCCC1)NCCc1nc(-c2ccccn2)cs1  30.8%
70. CC[C@H](Cn1ncc2ccccc2c1=O)NC(=O)c1ccccn1  31.3%
71. CCC(C)NC(=O)CCc1ccc(OCC(F)(F)F)c(OC)c1 (stereo not given)  31.9%
72. FC(F)(F)CCc1ccnc(NC2CCC(n3cnnc3)CC2)n1 (stereo not given)  32.3%
73. Cc1cc(C)n(Cc2ccc(-c3noc(C(=O)NCCCO)n3)cc2)n1  33%
74. Cc1nc(C(=O)N2CCN(S(=O)(=O)N(C)C)CC2)c(-c2ccccc2)s1  36.6%
75. CC(C)c1ncc2c(n1)CN(Cc1nc3c(F)cccc3[nH]1)CC2  36.6%
76. Cc1ccc2c(c1)CCC21CCN(C(=O)CN(C)C)CC1  38.5%
77. CC1COCCN1Cc1noc(C(C)(C)C)n1 (stereo not given)  38.7%
78. CN(C)CCN(Cc1ccc(F)cc1)C(=O)c1ccn(C)c(=O)c1  39.1%
79. Cc1noc(C)c1CN(C)Cc1cnc(N2CCOCC2)nc1  39.4%
80. CN1CC(=O)N(c2cnn(C)c2)CC12CCN(Cc1cccnc1)C2 (stereo not given)  39.8%
81. O=C(NCc1ccccc1CN1CCC(O)CC1)Nc1ccccc1  40.2%
82. c1csc(CN2CCCn3cnc(CN4CCCC4)c3C2)c1  41.6%
83. c1cc(CN2CCc3cncnc3C2)c2c(c1)OCCO2  41.6%
84. CC(C)(NCC(=O)NC(=O)NC1CC1)c1ccc2c(c1)OCO2  43.3%
85. CC(C)Oc1ncccc1CNC(=O)NC(C)c1cccs1 (stereo not given)  43.6%
86. COc1ccc(Oc2ncccc2NC(=O)N2CCOC(C)C2)cc1 (stereo not given)  44.3%
87. O=S(=O)(Cc1ccc(F)cc1F)NCCOc1cccnc1  46.1%
88. CC(CCn1cccn1)Nc1ccc(-c2nccn2C)nn1 (stereo not given)  48.5%
89. CCc1nnc2n1CCN(Cc1cccc3c1OCCO3)C2  50.35%
90. CC(C)Cc1noc(CN2CCOCC2C)n1 (stereo not given)  51%
91. CC(C)Oc1ccccc1CNC(=O)N1CCC(n2cncn2)CC1  51.3%
92. Cc1cc(C(=O)N(C)Cc2ccn[nH]2)c(NC(=O)C(C)(C)C)s1  51.3%
93. O=C(NCc1ccccc1CN1CCC(O)CC1)Nc1ccccn1  52%
94. Fc1cccc2[nH]c(CN3CCc4cncnc4C3)nc12  52.8%
95. CCc1ncc2c(n1)CN(Cc1nc3c(F)cccc3[nH]1)CC2  52.8%
96. CCCc1cc(CNc2cc(CCC)nc3ccnn23)on1  53.5%
97. CCCC1CCCN(C(=O)Nc2ccc(F)c(C(N)=O)c2)CC1 (stereo not given)  53.8%
98. CC1COCCN1Cc1nc(Cc2ccccc2)no1 (stereo not given)  54.4%
99. COc1ccc(Oc2ncccc2NC(=O)N2CCOCC2)cc1  55.5%
100. CC(C)Oc1ccccc1NC(=O)N1CCC(n2cncn2)CC1  56.6%
101. COc1ncccc1NC(=O)N1CCCC(CNC(=O)OC(C)(C)C)C1 (stereo not given)  57.7%
102. CCc1nnc2n1CCN(Cc1nc3c(F)cccc3[nH]1)C2  58.1%
103. CC(CCCC(C)(C)O)Nc1ccc(-c2nccn2C)nn1 (stereo not given)  60.4%
104. CCOc1ccccc1CNC(=O)N1CCC(n2cncn2)CC1  63.5%
105. CCCc1noc(CN2CCOCC2C)n1 (stereo not given)  65.6%
106. CC(C)c1nc(CN(C)Cc2cnc(N3CCOCC3)nc2)no1  74.7%
107. CNC(=O)c1sc2ccccc2c1C1CCN(c2cc(C)nc(C)n2)C1 (stereo not given)  74.9%
108. NC1CCC(Nc2nccc(CCC(F)(F)F)n2)CC1 (stereo not given)  75.6%
109. CCCC1CCCN(C(=O)Nc2cccnc2OC)CC1 (stereo not given)  81.6%
110. CN(C)CC1(O)CCCN(C(=O)Cn2ccc3ccccc32)CC1 (stereo not given)  89.9%
